Reference: PubChem BioAssay (Tox21)
Inconclusive results are not listed. The source made the active and inactive calls. Calls follow the shape of the dose curve; as a rule, active = well fitted activation curve with a large enough effect in the signal ratio in the repeat runs (not every such curve was filed as active); inconclusive = weak or mixed curves, or effect the other way; inactive = flat fitted curve, though single readings scatter; the % refers to the signal ratio.

Test: qHTS assay to identify small molecule agonists of the endoplasmic reticulum stress response signaling pathway (AID 1159516)
Details: ESRE-bla HeLa, ER stress beta-lactamase reporter, 5 h; series mostly up to 61 µM
Description: National Center for Advancing Translational Sciences [NCATS]
NIH Chemical Genomics Center [NCGC]
U.S. Environmental Protection Agency [EPA]
National Institutes of Environmental Health Sciences [NIEHS]
National Toxicology Program [NTP]
U.S. Food and Drug Administration [FDA]
Endoplasmic Reticulum (ER) plays an important role in cellular signaling, protein folding/maturation, stress response, lipid biosynthesis, calcium storage and release etc. Under stress conditions, proteins in ER misfold or unfold, and leading to the expression of ER stress responsive genes. ER stress has been associated with a variety of pathophysiological conditions such as cancer, inflammation, neurodegenerative diseases, diabetes, ischemic heart disease etc. To identify the compounds that induce ER stress response, an ER stress reporter cell line, CellSensor ESRE-bla HeLa (Life Technologies, Carlsbad, CA) containing a beta-lactamase reporter gene under control of the Endoplasmic reticulum Stress Response Element (ESRE) was used to screen Tox21 10K compound library.
Tox21 Assay Protocol Summary:
ESRE-bla HeLa cells were dispensed at 1,500 cells/6 uL of assay medium per well into black wall/clear-bottom 1536-well plates using a Multidrop Combi (ThermoFisher Scientific, Waltham, MA) dispenser. After the assay plates were incubated at 37 C and 5% CO2 for an overnight, 23 nL of compounds dissolved in DMSO, positive controls or DMSO only was transferred to the assay plate by a Pintool station (Kalypsys, San Diego, CA). The assay plates were incubated at 37 C and 5% CO2 for 5 hr. One uL of LiveBLAzer B/G FRET substrate (Life Technologies) was added using a Flying Reagent Dispenser (Aurora Discovery, San Diego, CA) and the plates were incubated at room temperature for 2 hr. Fluorescence intensity (405 nm excitation, 460 nm and 530 nm emissions) was measured using an Envision plate reader (PerkinElmer, Shelton, CT).

**Q.** Which outcome does the source give for `C=CCc1cc(OC)c(O)c(C(=O)NCCO)c1` here?
**A.** inactive

**Q.** For `CN1[C@@H]2CC[C@H]1CC(OC(=O)c1c[nH]c3ccccc13)C2` (stereo not given in full), which outcome is on record?
**A.** inactive

**Q.** For `CCCNC(C)(C)COC(=O)c1ccccc1`, which outcome is on record?
**A.** inactive

**Q.** With `CCN1CC(CCN2CCOCC2)C(c2ccccc2)(c2ccccc2)C1=O` (stereo not given) as the compound, how does the outcome read?
**A.** inactive

**Q.** Which outcome does the source give for `O=c1oc2c(O)c(O)cc3c(=O)oc4c(O)c(O)cc1c4c23` here?
**A.** inactive

**Q.** For `CC(C)C1=CC2=CC[C@@H]3[C@](C)(CCC[C@@]3(C)C(=O)O)[C@H]2CC1`, which outcome is on record?
**A.** inactive

**Q.** With `Oc1ccccc1F` as the compound, how does the outcome read?
**A.** inactive

**Q.** With `CC(C)c1ccccc1` as the compound, how does the outcome read?
**A.** inactive

**Q.** For `C[C@@H]1CN(c2c(F)c(F)c3c(=O)c(C(=O)O)cn(C4CC4)c3c2F)C[C@H](C)N1`, which outcome is on record?
**A.** inactive

**Q.** With `OCc1ccccc1O` as the compound, how does the outcome read?
**A.** inactive

**Q.** Which outcome does the source give for `CCOC(=O)C1CC(=O)C(=C(O)C2CC2)C(=O)C1` (stereo not given) here?
**A.** inactive

**Q.** Which outcome does the source give for `O=C1N(c2ccccc2)c2ccccc2C1(Cc1ccncc1)Cc1ccncc1` here?
**A.** inactive

**Q.** Which outcome does the source give for `Cc1ccc([N+](=O)[O-])c(N)c1` here?
**A.** inactive

**Q.** Which outcome does the source give for `CCCCNc1ccc(C(=O)OCCN(CC)CC)cc1` here?
**A.** inactive

**Q.** With `CN1CCN(c2c(F)cc3c(=O)c(C(=O)O)cn4c3c2SCC4)CC1` as the compound, how does the outcome read?
**A.** inactive

**Q.** With `CC(C)C(=O)OCC(C)(C)C(O)C(C)C` (stereo not given) as the compound, how does the outcome read?
**A.** inactive

**Q.** For `CC1(C)O[C@@H]2C[C@H]3[C@@H]4CCC5=CC(=O)CC[C@]5(C)[C@@]4(F)[C@@H](O)C[C@]3(C)[C@]2(C(=O)CCl)O1`, which outcome is on record?
**A.** inactive

**Q.** With `C/C(=N\O)[C@@H](C)NCC(C)(C)CN[C@H](C)/C(C)=N/O` as the compound, how does the outcome read?
**A.** inactive

**Q.** For `Clc1cccc(-c2cc(Cl)cc(Cl)c2)c1`, which outcome is on record?
**A.** inactive

**Q.** Which outcome does the source give for `CC(=O)Nc1ccc(C)c(Cl)c1` here?
**A.** inactive

**Q.** With `NC1=NCC2c3ccccc3Cc3ccccc3N12` (stereo not given) as the compound, how does the outcome read?
**A.** inactive

**Q.** For `CCOc1ccc(NC(N)=O)cc1`, which outcome is on record?
**A.** inactive

**Q.** With `O=Cc1ccc(O)c(O)c1O` as the compound, how does the outcome read?
**A.** inactive

**Q.** With `CC(C)C[C@H](NC(=O)OCC1c2ccccc2-c2ccccc21)C(=O)O` as the compound, how does the outcome read?
**A.** inactive

**Q.** For `NC/C=C/C(=O)O`, which outcome is on record?
**A.** inactive

**Q.** Which outcome does the source give for `CC/C=C\CCOC(=O)CCCCC` here?
**A.** inactive

**Q.** For `CCCCCCCCc1ccc(S(=O)(=O)O)cc1`, which outcome is on record?
**A.** inactive

**Q.** Which outcome does the source give for `Cc1nc(N)nc(N)c1-c1ccc(Cl)c(Cl)c1` here?
**A.** inactive

**Q.** With `Cc1cc2c(s1)Nc1ccccc1N=C2N1CCN(C)CC1` as the compound, how does the outcome read?
**A.** inactive

**Q.** For `CC(C)(C)c1ccc(OC(=O)c2ccccc2O)cc1`, which outcome is on record?
**A.** inactive

**Q.** With `CCCCc1ccc2nc(NC(=O)OC)[nH]c2c1` as the compound, how does the outcome read?
**A.** inactive

**Q.** With `CNCCC(Oc1ccccc1OC)c1ccccc1` (stereo not given) as the compound, how does the outcome read?
**A.** inactive

**Q.** For `CC(=O)OC1C2(C)CCC(C2)C1(C)C` (stereo not given), which outcome is on record?
**A.** inactive

**Q.** Which outcome does the source give for `CC(=O)OC(C)OC(C)=O` here?
**A.** inactive

**Q.** With `CCCCOc1cc(C(=O)NCCN(CC)CC)c2ccccc2n1` as the compound, how does the outcome read?
**A.** inactive

**Q.** Which outcome does the source give for `CC/C=C\CCOC(=O)C(C)C` here?
**A.** inactive

**Q.** For `NC(=O)Cc1cccc(C(=O)c2ccccc2)c1N`, which outcome is on record?
**A.** inactive

**Q.** Which outcome does the source give for `O=C(O)c1ccccc1Nc1cc(Cl)ccc1C(=O)O` here?
**A.** inactive

**Q.** With `O=c1[nH]cnc2c1ncn2[C@@H]1O[C@H](CO)[C@@H](O)[C@H]1O` as the compound, how does the outcome read?
**A.** inactive

**Q.** For `CO[Si](C)(C)OC`, which outcome is on record?
**A.** inactive
